Assay results reported in the supplement of paper PMC6555819.

Tested on: RARb:RXRa (NR concentration 270 nM, RXRa partner concentration 90 nM)
Experiment: PBM binding z-score (relative to random genomic background probes); higher = stronger binding; sequences stand for … in GC…GCGATTGACAGCGTAGAATGAAGG
How it was run: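 Regression normalization was applied to scanned fluorescence from custom Agilent 4×180K protein-binding microarrays. Before scanning, arrays were incubated 1 h with ligand-free nuclear receptor dimers, and binding was detected with antibodies against each partner (one per run). Binding z-scores use the random background probes as reference.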

Sequence	PBM binding z-score
CTACCAAGGTGAACAAGGTCGTTGACTACTATTC	2.29
GCTAGCTGGTCAGTAAAAGGTCACACACCGGTCG	4.23
AGTCAAAGTTCACTAGGTAACGTCAGATTCAGCT	4.88
CTCGAAAGGTAGGTTGAGGTGAGTATACGGATAA	0.475
TCATATAGGTAAATGCGAGGTGAAAGTCCGATCT	0.77
TAGCCTAGGGCATTGGGCCAGTATAGTACGCATC	1.08
ATCTCTAGGTAAAGTTCAGTAAAAGATCGATAGA	2.82
CAGCCTAGGTCAGGGCTAGTATAGGAGGAACGTT	3.41
CAGACTAGGTCAGGGCCAGTATAGGAGGAACGTT	3.12
CCTCGGAGGACAGAAGGTCAGAGTTGTCCGCTTT	3.16
CTCGAAAGGTCGGTTGAGGTGAGTATCCGGATAA	3.18
ATCGAAAGGTCGAGGTGAGTATAGAGAAAGGGAA	4.18
AATACAGGGTCATCGTAGGCCAAAGTACGCACAG	4.29
CGTCCAAGCTCAATGCTAGGTCAGTGAAAGCATT	0.961
ATCTCTAGGTAAAGATAGTTCAGTGACTGCAAAT	0.693
TCTATTAGTTGAAGGGCAACCGGCGAGTCCGTTT	1.74
CTCGAAACGTCGGTTGAGGTGAGTATACGGATAA	0.205
ACTAGCAGGCCAAGGGACACTCAAGATTAGTCCG	1.05
TTACCAAGGTTAAGGTCGTTGATCCCTCTGTAGA	3.04
GCTGCTAGGTCAGGTTGGACAGCTAACGGGTACG	3.39

Sequence	PBM binding z-score
GCTATTCGTTGAAAGGGCAACCGAATGATTCTCG	1.8
CAAACTAGGTCAAAGGTCAATGTCGAGCCAACCA	5.51
ATATGTAGGTTATCGGGGCATTCAGTTTGCGCAT	1.7
TCTAGTTGGTCAAATGTCACACACTCGAAATGCG	1.89
CTACCAAGGTGAACAAGGTCGTTGGTTACTATTC	2.14
TCTTGTAGGTCAGCAGGTTAAGAAAGCTGGCCAA	3.91
CGAACTTGGTCAGAACAGGACAGTGAAGGATGAT	0.542
ACAGACAGGTGAGTGAAGGTAACTGAGCTGGACG	0.632
TCTATTAGTTGAAGGGCATCCGACGAGTCCGTTT	1.24
AGTCAAAGTTCATCTAGGTAAAGTAAGATATGCT	5.22
CCTTACGGGTCAAGGTTACAGCACGGGTGGTACG	4.45
CAAACTACGTCAAGGTCAAAGTCGGTTTGTGCCA	4.04
CCTCGGAGGACATCAGGAGGTCAGAGCTGCCAGA	2.74
AGAACGAGGGCAATGAGTTGGTAGCACGGGTGGC	1.96
AGTTAAAGTTCAGGACGAGGTAACGTAAAGCACG	4.06
ACAGACAGGTGAGTGCAGGTAACTCAGCTGGACG	0.35
TCATATAGGTAAAAGGTGAAAGCCGGTGTGGTAA	1.95
GCTGCTTGGTCAGGTTGGTCAGCTAACGGGTACG	0.63
CCTTACGGGTCACTCCAGGTTAGAGCATCGGAGT	3.64
CCTACTGGGCCAAAAAGGACATTGATGCCGATAA	0.68
